Records with an inconclusive call do not appear. Calls of active or inactive are those of the source. The call rests on the fitted dose curve; in most records, active means well fitted curve in the direction sought with a large enough effect in the repeat runs; inconclusive means weak or mixed curves; inactive means no such curve, though single readings can be large; an effect the other way counts as inactive or inconclusive.
assay: qHTS RealTime-Glo MT Cell Viability Assay in HepG2 cells - 24 hour (AID 1224867); conditions: RealTime-Glo luminescence; series mostly up to 76.8 µM; activity change, negative = cytotoxicity: at the top concentration
Procedure, shortened: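 Luminescence read-out: viable HepG2 cells reduce a prosubstrate to a NanoLuc substrate, giving a signal proportional to live cell number. Reads taken at 0, 8, 16, 24, 32 and 40 h of compound exposure at 37 C.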
Further: nearly all actives have a fitted effect of over 50% in size.
On the % scale 0 is the no-effect control and ±100 the full control effect; potency means the concentration at half of the fitted maximal effect.

Structure (SMILES) | activity change, negative = cytotoxicity | Potency
CCN(CC)c1ccc2c(c1)Oc1cc(N(CC)CC)ccc1C21OC(=O)c2ccccc21 | -19.2% [at 35.3 µM] (inactive) | –
CC/C=C\C/C=C\C/C=C\CCCCCCCC(=O)OC | 0.301% (inactive) | –
O=[N+]([O-])c1ccc(CO)cc1 | 3.5% (inactive) | –
N#Cc1nc(Cl)c(Cl)c(Cl)c1Cl | – | 24.5 µM (active)
CC(C)(C)c1ccc(OC2CCCCC2O)cc1 (stereo unspecified) | -7.96% (inactive) | –
CN[C@H]1CC[C@@H](c2ccc(Cl)c(Cl)c2)c2ccc(S(N)(=O)=O)cc21 | – | 24.5 µM (active)
C=CC(C)(C)O | 2.01% (inactive) | –
S=C1NC=NC2N=CNC12 (stereo unspecified) | 0.316% (inactive) | –
CCSCC | 0.453% (inactive) | –
Cc1cc(C)c(O)c(C(C)(C)C)c1 | -7.22% (inactive) | –
CC(=O)CC(N)=O | -0.667% (inactive) | –
CCCCCCCCOC(=O)c1cc(O)c(O)c(O)c1 | – | 19.5 µM (active)
CC(C)=NNC(N)=S | 0.563% (inactive) | –
O=C(O)CN(CCCN(CC(=O)O)CC(=O)O)CC(=O)O | -3.25% [at 15.8 µM] (inactive) | –
CCOC=C(C(=O)OCC)C(=O)OCC | -12.6% (inactive) | –
COc1cccc(-c2ccc(/C=C\CN3CCCCCC3)cc2Cl)c1 | – | 43.4 µM (active)
Nc1cc([N+](=O)[O-])cc(Cl)c1O | -4.69% (inactive) | –

Structure (SMILES) | activity change, negative = cytotoxicity | Potency
CC1(C)[C@H]2CC[C@]1(C)C(=O)C2 | -0.861% (inactive) | –
O[Si](c1ccccc1)(c1ccccc1)c1ccccc1 | -15.7% (inactive) | –
CCC(O)CO (stereo unspecified) | 0.179% (inactive) | –
Oc1cccc2c(O)cccc12 | -0.0654% (inactive) | –
c1ccc2cc3c4ccccc4c4ccccc4c3cc2c1 | -6.95% (inactive) | –
Cn1ccnc1 | -1.72% (inactive) | –
Cc1cccc(C)c1C | -2.02% (inactive) | –
NC(=O)c1ccccc1Cl | -0.401% (inactive) | –
C/C=C/C(=O)C1=C(C)C=CCC1(C)C | 0.465% (inactive) | –
O=C1C=CC(=O)N1c1cccc(N2C(=O)C=CC2=O)c1 | – | 15.5 µM (active)
CCC1(C)C(=O)N(Cl)C(=O)N1Cl (stereo unspecified) | -7.96% (inactive) | –
CC(C)(C)c1cc(CCC(=O)OCCSCCOC(=O)CCc2cc(C(C)(C)C)c(O)c(C(C)(C)C)c2)cc(C(C)(C)C)c1O | -3.41% [at 35.3 µM] (inactive) | –
CCCCCCCCCCCCS(=O)(=O)Cl | 3.24% [at 15.8 µM] (inactive) | –
CCOc1nc(F)cc2nc(S(=O)(=O)Nc3c(Cl)cccc3C(=O)OC)nn12 | 1.27% (inactive) | –
CC(C)c1ccc2sc3ccccc3c(=O)c2c1 | -18% (inactive) | –
COc1cc([C@@H]2c3cc4c(cc3[C@@H](O[C@@H]3O[C@@H]5CO[C@@H](C)O[C@H]5[C@H](O)[C@H]3O)[C@H]3COC(=O)[C@H]23)OCO4)cc(OC)c1O | -20.7% (inactive) | –

assay: qHTS RealTime-Glo MT Cell Viability Assay in HEK293 cells - 32 hour (AID 1224868); conditions: RealTime-Glo luminescence; series mostly up to 76.8 µM; activity change, negative = cytotoxic: at the top concentration; on activity change, negative = cytotoxic: top concentration of the series differs between compounds
Procedure, shortened: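 Nonlytic real-time viability readout: viable cells convert prosubstrate to NanoLuc substrate, giving luminescence proportional to live cell number. HEK293, 600 cells/well, compound added after 5 h, continuous culture at 37 C.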

Structure (SMILES) | Potency | activity change, negative = cytotoxic
COc1cc(/C=C/C(=O)CC(=O)/C=C/c2ccc(O)c(OC)c2)ccc1O | 24.7 µM (active) | –
CCCCCCCCCCCCCCCCCCNC(=O)OC1CCN(C(=O)OC[C@H](COC(=O)N(Cc2cccc[n+]2CC)C(=O)c2ccccc2OC)OC)CC1 | 9.52 µM (active) | –
CC/C=C\C/C=C\C/C=C\CCCCCCCC(=O)OC | – | -2.33% (inactive)
O=[N+]([O-])c1ccc(CO)cc1 | – | 10.6% (inactive)
N#Cc1nc(Cl)c(Cl)c(Cl)c1Cl | 2.19 µM (active) | –
CN[C@H]1CC[C@@H](c2ccc(Cl)c(Cl)c2)c2ccc(S(N)(=O)=O)cc21 | 19.5 µM (active) | –
C=CC(C)(C)O | – | 8.03% (inactive)
S=C1NC=NC2N=CNC12 (stereo unspecified) | 21.9 µM (active) | –
CCSCC | – | 6.35% (inactive)
Cc1cc(C)c(O)c(C(C)(C)C)c1 | – | -7.83% (inactive)
CC(=O)CC(N)=O | – | 12.2% (inactive)
CCCCCCCCOC(=O)c1cc(O)c(O)c(O)c1 | 11 µM (active) | –
CC(C)=NNC(N)=S | – | 7.15% (inactive)
O=C(O)CN(CCCN(CC(=O)O)CC(=O)O)CC(=O)O | – | -12.4% [at 15.8 µM] (inactive)
CCOC=C(C(=O)OCC)C(=O)OCC | – | 3.37% (inactive)
COc1cccc(-c2ccc(/C=C\CN3CCCCCC3)cc2Cl)c1 | 43.4 µM (active) | –

Structure (SMILES) | Potency | activity change, negative = cytotoxic
Nc1cc([N+](=O)[O-])cc(Cl)c1O | – | -7.24% (inactive)
CC1(C)[C@H]2CC[C@]1(C)C(=O)C2 | – | 22% (inactive)
O[Si](c1ccccc1)(c1ccccc1)c1ccccc1 | 38.9 µM (active) | –
CCC(O)CO (stereo unspecified) | – | 3.19% (inactive)
c1ccc2cc3c4ccccc4c4ccccc4c3cc2c1 | – | -2.05% (inactive)
Cn1ccnc1 | – | 10.3% (inactive)
Cc1cccc(C)c1C | – | 5.15% (inactive)
NC(=O)c1ccccc1Cl | – | 0.74% (inactive)
C/C=C/C(=O)C1=C(C)C=CCC1(C)C | – | 2.54% (inactive)
O=C1C=CC(=O)N1c1cccc(N2C(=O)C=CC2=O)c1 | 9.77 µM (active) | –
CCC1(C)C(=O)N(Cl)C(=O)N1Cl (stereo unspecified) | – | 2.24% (inactive)
CC(C)(C)c1cc(CCC(=O)OCCSCCOC(=O)CCc2cc(C(C)(C)C)c(O)c(C(C)(C)C)c2)cc(C(C)(C)C)c1O | – | 0.529% [at 35.3 µM] (inactive)
CCCCCCCCCCCCS(=O)(=O)Cl | – | 18.8% [at 15.8 µM] (inactive)
CCOc1nc(F)cc2nc(S(=O)(=O)Nc3c(Cl)cccc3C(=O)OC)nn12 | – | 11.9% (inactive)
COc1cc([C@@H]2c3cc4c(cc3[C@@H](O[C@@H]3O[C@@H]5CO[C@@H](C)O[C@H]5[C@H](O)[C@H]3O)[C@H]3COC(=O)[C@H]23)OCO4)cc(OC)c1O | 0.861 µM (active) | –

assay: A CellTox Green Cytotoxicity Assay to monitor cytotoxicity in HEK293 cells - 0 hour (AID 1224869); conditions: CellTox Green fluorescence; series mostly up to 76.8 µM; cytotoxicity: at the top concentration
Procedure, shortened: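 Dead-cell fluorescence measured kinetically: asymmetric cyanine dye, HEK293, 600 cells/well, 5 h settle, 23 nL cpd/DMSO, 37 C, reads 0–40 h every 8 h.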

Structure (SMILES) | Potency | cytotoxicity
COc1cc(/C=C/C(=O)CC(=O)/C=C/c2ccc(O)c(OC)c2)ccc1O | 22 µM (active) | –
O=C(CCN1CCC(c2ccccc2)C1)c1ccc2c(c1)OCCO2 (stereo unspecified) | – | 0.328% [at 35.3 µM] (inactive)
CCCCCCCCCCCCCCCCCCNC(=O)OC1CCN(C(=O)OC[C@H](COC(=O)N(Cc2cccc[n+]2CC)C(=O)c2ccccc2OC)OC)CC1 | – | 0.098% [at 35.3 µM] (inactive)
CCN(CC)c1ccc2c(c1)Oc1cc(N(CC)CC)ccc1C21OC(=O)c2ccccc21 | 19 µM (active) | –
CC/C=C\C/C=C\C/C=C\CCCCCCCC(=O)OC | – | -8.84% (inactive)
O=[N+]([O-])c1ccc(CO)cc1 | – | -2.57% (inactive)
N#Cc1nc(Cl)c(Cl)c(Cl)c1Cl | – | 1.49% (inactive)
O=C1OC(O)C(C(Cl)Cl)=C1Cl (stereo unspecified) | – | -0.406% (inactive)
CC(C)(C)c1ccc(OC2CCCCC2O)cc1 (stereo unspecified) | – | -0.264% (inactive)
CN[C@H]1CC[C@@H](c2ccc(Cl)c(Cl)c2)c2ccc(S(N)(=O)=O)cc21 | – | 2.09% (inactive)
C=CC(C)(C)O | – | -5.25% (inactive)
S=C1NC=NC2N=CNC12 (stereo unspecified) | – | 1.4% (inactive)
CCSCC | – | -8.2% (inactive)
Cc1cc(C)c(O)c(C(C)(C)C)c1 | – | -5.25% (inactive)
CC(=O)CC(N)=O | – | -7.7% (inactive)
CCCCCCCCOC(=O)c1cc(O)c(O)c(O)c1 | – | -4% (inactive)
CC(C)=NNC(N)=S | – | -6.02% (inactive)
O=C(O)CN(CCCN(CC(=O)O)CC(=O)O)CC(=O)O | – | -2.37% [at 15.8 µM] (inactive)
CCOC=C(C(=O)OCC)C(=O)OCC | – | 0.393% (inactive)

Structure (SMILES) | Potency | cytotoxicity
COc1cccc(-c2ccc(/C=C\CN3CCCCCC3)cc2Cl)c1 | – | 0.58% (inactive)
Nc1cc([N+](=O)[O-])cc(Cl)c1O | – | -0.896% (inactive)
CC1(C)[C@H]2CC[C@]1(C)C(=O)C2 | – | -0.0756% (inactive)
O[Si](c1ccccc1)(c1ccccc1)c1ccccc1 | – | 1.46% (inactive)
CCC(O)CO (stereo unspecified) | – | -2.79% (inactive)
Oc1cccc2c(O)cccc12 | – | 0.717% (inactive)
c1ccc2cc3c4ccccc4c4ccccc4c3cc2c1 | – | -3.68% (inactive)
Cn1ccnc1 | – | -9.39% (inactive)
Cc1cccc(C)c1C | – | -1.89% (inactive)
NC(=O)c1ccccc1Cl | – | -0.986% (inactive)
C/C=C/C(=O)C1=C(C)C=CCC1(C)C | – | 1.01% (inactive)
O=C1C=CC(=O)N1c1cccc(N2C(=O)C=CC2=O)c1 | – | -0.989% (inactive)
CCC1(C)C(=O)N(Cl)C(=O)N1Cl (stereo unspecified) | – | 0.74% (inactive)
CC(C)(C)c1cc(CCC(=O)OCCSCCOC(=O)CCc2cc(C(C)(C)C)c(O)c(C(C)(C)C)c2)cc(C(C)(C)C)c1O | – | -2.49% [at 35.3 µM] (inactive)
CCCCCCCCCCCCS(=O)(=O)Cl | – | 0.643% [at 15.8 µM] (inactive)
CCOc1nc(F)cc2nc(S(=O)(=O)Nc3c(Cl)cccc3C(=O)OC)nn12 | – | 0.497% (inactive)
CC(C)c1ccc2sc3ccccc3c(=O)c2c1 | – | -3.12% (inactive)
COc1cc([C@@H]2c3cc4c(cc3[C@@H](O[C@@H]3O[C@@H]5CO[C@@H](C)O[C@H]5[C@H](O)[C@H]3O)[C@H]3COC(=O)[C@H]23)OCO4)cc(OC)c1O | – | 4.41% (inactive)
